This passage reports inhibition results from ChEMBL document CHEMBL3433997, “St. Jude Leishmania screening dataset” (2016).

As usually defined, the inhibition is the relative decrease from the control value, in per cent.

Holding throughout (type): functional
Experiment [1] addresses Solute carrier family 2, facilitated glucose transporter member 1 (Homo sapiens) (UniProt P11166). The experiment is described as follows: ST_JUDE_LEISH: Cytotoxicity at 2uM final concentration against transgenic Leishmania Mexicana promastigotes LmGLUT1 that are glucose transport deficient and complemented with the human glucose transporter GLUT1. Activity is measured by DNA content using SYBR green in vitro.

Experiment [2] addresses Hexose transporter 1 (Plasmodium falciparum) (UniProt O97467). The experiment is described as follows: ST_JUDE_LEISH: Cytotoxicity at 2uM final concentration against transgenic Leishmania Mexicana promastigotes LmPfHT that are glucose transport deficient and complemented with the Plasmodium falciparum hexose transporter. Activity is measured by DNA content using SYBR green in vitro.

Experiment [3] concerns the target Glucose transporter (Leishmania mexicana) (UniProt O61059). The experiment is described as follows: ST_JUDE_LEISH: Cytotoxicity at 2uM final concentration against transgenic Leishmania Mexicana promastigotes LmGT2 that are glucose transport deficient and complemented with the L. Mexicana glucose transporter 2. Activity is measured by DNA content using SYBR green in vitro.

Sequence of Solute carrier family 2, facilitated glucose transporter member 1 (Homo sapiens) (P11166 whole entry): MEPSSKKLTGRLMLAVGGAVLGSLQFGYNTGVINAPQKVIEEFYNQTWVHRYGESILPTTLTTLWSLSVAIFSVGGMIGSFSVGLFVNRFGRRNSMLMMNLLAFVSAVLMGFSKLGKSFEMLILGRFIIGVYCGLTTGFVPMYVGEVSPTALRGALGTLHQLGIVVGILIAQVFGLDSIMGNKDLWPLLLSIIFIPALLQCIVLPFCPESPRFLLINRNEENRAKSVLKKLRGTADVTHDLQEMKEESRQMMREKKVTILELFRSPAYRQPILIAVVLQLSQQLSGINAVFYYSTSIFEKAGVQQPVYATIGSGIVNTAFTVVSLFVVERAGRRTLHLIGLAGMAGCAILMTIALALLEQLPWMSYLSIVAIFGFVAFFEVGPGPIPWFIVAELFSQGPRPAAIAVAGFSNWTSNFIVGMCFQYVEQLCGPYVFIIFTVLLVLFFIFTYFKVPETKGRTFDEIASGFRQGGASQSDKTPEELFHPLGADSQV

As to `O=C(NCCc1ccccc1)N(Cc1ccc(-c2cccc(CN3CCNCC3)c2)cc1)C1CCN(Cc2ccccc2)CC1`, the inhibition in experiment [1] was 1.57%; in experiment [2] it was 1.61%; in experiment [3] it was 0.74%.
The corresponding values for `Cc1ccc(NC(C)C(=O)Nc2ccc(C#N)cc2)cc1S(=O)(=O)N1CCCCC1` (stereo unspecified) are 58.5%, 71.8% and 58.8%.
In the case of `COc1ccc2nccc([C@@H](O)CN3CCC(NCCOc4ccccc4C#N)CC3)c2c1`, the inhibition in experiment [1] amounted to 4.87%; in experiment [2] it was 2.43%; in experiment [3] it was 6.46%.
For `COc1ccc(NCc2cccc(-c3cccc(CNCCc4ccccc4)c3)c2)cc1`, the inhibition in experiment [1] was 0%; in experiment [2] it was 0.51%; in experiment [3] it was -1.32%.
The like results for `c1ccc(COc2ccnc(NCCCOc3cccc(CN4CCCCC4)c3)c2)cc1` were, in that order, 1.52%, 1.04% and -0.05%.
The corresponding values for `CC(C)C(C)(C#N)NC(=O)CSc1nc2ccc([N+](=O)[O-])cc2s1` (stereo unspecified) are -0.35%, 0.01% and -1.55%.
The like results for `COc1ccc(C2CC(=O)C3=C(C2)NC(C)=C(C(=O)OC(C)C)C3c2ccccc2F)cc1OC` (stereo unspecified) were, in that order, 13.6%, 2.16% and 1.65%.
Regarding `CN1CCCC(CN2CCN(Cc3ccc(-c4cccc(-c5nc6cc(F)ccc6[nH]5)c4)cc3)CC2)C1` (stereo unspecified), the inhibition in experiment [1] was -0.56%; in experiment [2], 1.31%; in experiment [3], 2.3%.
The like results for `Oc1ccc(-c2ccccc2)cc1CN1CCCCCC1` were, in that order, 1.18%, 2.49% and 1%.
The corresponding values for `O=C(/C=C/c1ccc(I)cc1)NCCCCCN1CCC(c2c[nH]c3ccc(O)cc23)CC1` are 1.49%, 1.64% and 1.49%.
Consider `Cc1cc(=O)c(-c2ccc(Oc3ccc(OC(F)(F)F)cc3)cc2)c(C)[nH]1`, for which the inhibition in experiment [1] was -0.98%; in experiment [2], -0.47%; in experiment [3], -1.38%.
Take `CN(C)S(=O)(=O)n1ccc2c3c(N)nc(N)nc3ccc21`: the inhibition is 44.3% in experiment [1], 46.3% in experiment [2] and 29.3% in experiment [3].
